Bioassay records (PubChem)
HP1b binding inh: HP1-beta chromodomain-methylated histone interaction inhibition; AlphaScreen HP1-beta / biotin-H3K9me3 peptide binding; Potency, µM (titrated, usually from 114 µM), for inactives: at the top dose activity change, negative = inhibition, usual class: inhibitors; 390,000 compounds, 0.56% hits; AID 540317; also: nearly all actives have a fitted effect of over 70% in size
Target sequence (P83916 whole entry, looked up): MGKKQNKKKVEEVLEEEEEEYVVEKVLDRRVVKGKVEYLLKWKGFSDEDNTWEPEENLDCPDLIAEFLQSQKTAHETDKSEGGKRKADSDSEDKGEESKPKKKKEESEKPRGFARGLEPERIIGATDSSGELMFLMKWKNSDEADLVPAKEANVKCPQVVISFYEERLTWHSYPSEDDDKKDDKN
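Compound inhibition of the preformed complex between 50 nM HP1-beta and 50 nM biotinylated H3K9me3 peptide was read by AlphaScreen. Buffer was PBS pH 7.4 with 0.01% Tween-20. Incubations ran 30 min at room temperature, with 10 ug/mL donor/acceptor beads.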
G9a block: inhibitors of human histone lysine methyltransferase G9a | 350,000 compounds, 8.8% hits | AID 504332 | Potency, µM (series often up to 102 µM), inactives show at the top dose activity, negative = inhibition, most hits filed as inhibitors | Q96KQ7 | G9a H3K9 monomethylation, AlphaScreen, 2 h; also: % is scaled to controls: 0 for no effect and ±100 for the full control effect; nearly all actives have a fitted effect of over 75% in size
Target sequence (Q96KQ7 913-1193 limits assumed): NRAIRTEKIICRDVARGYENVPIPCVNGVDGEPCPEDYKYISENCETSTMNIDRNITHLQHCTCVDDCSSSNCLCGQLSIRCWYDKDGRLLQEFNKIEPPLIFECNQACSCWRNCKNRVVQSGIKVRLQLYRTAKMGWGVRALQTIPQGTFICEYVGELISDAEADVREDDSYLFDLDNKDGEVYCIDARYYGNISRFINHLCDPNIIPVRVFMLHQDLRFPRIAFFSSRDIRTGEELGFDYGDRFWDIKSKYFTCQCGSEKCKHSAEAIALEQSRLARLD
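Readings reflect AlphaScreen signal from monomethyl-H3K9 antibody detection. HMT at 20 nM; substrate b-H3K9 500 nM; cofactor SAM 20 uM; 2 h RT reaction; compounds tested as titrations in qHTS with 15 min preincubation.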
JMJD2A Tudor inh: JMJD2A Tudor domain (human) inhibition | 390,000 compounds, 4.4% hits | O75164 | Potency, µM (series often up to 114 µM), without a hit: at the highest dose activity change, negative = inhibition, hits mostly inhibitors | AlphaScreen JMJD2A-Tudor / H3K4me3 peptide binding; also: % is scaled to controls: 0 for no effect and ±100 for the full control effect; nearly all actives have a fitted effect of over 50% in size
Sfp PPTase inh: Sfp phosphopantetheinyl transferase inhibition; Biochemical Sfp PPTase activity, qHTS; Potency, µM, inactives show largest response in the series, negative = inhibition, hits mostly inhibitors; 310,000 compounds, 3.5% hits; AID 1490;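 also: the enzyme is Sfp with the accession as filed and its product quenches rhodamine fluorescence; 0% = enzyme reaction without inhibitor and -100% = no enzyme wells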
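With Hepes-Na pH 7.6 buffer containing 10 mM MgCl2, Sfp (15 nM) modified BHQ-2-YbbR (12.5 uM) using rhodamine-CoA (5 uM). Two reads 30 minutes apart at 525/598 nm yielded each well's rate.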
BAZ2B block: blocks human BAZ2B; 360,000 compounds, 4.4% hits; Potency, µM (doses to about 114 µM), for inactives: at the top dose activity change, negative = inhibition, actives largely listed as inhibitors; Q9UIF8; AID 504333; AlphaScreen BAZ2B-H3K14Ac peptide displacement; also: % is scaled to controls: 0 for no effect and ±100 for the full control effect; nearly all actives have a fitted effect of over 60% in size
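BAZ2B (50 nM) with biotin-H3(5-23)K14Ac peptide (50 nM) in PBS pH 7.4, 0.01% Tween-20, preformed 30 min, then compound 30 min at room temperature; top concentration 110uM. AlphaScreen streptavidin donor/nickel chelate acceptor beads (10 ug/mL final), 20 min dark, signal read.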
* = called active by the depositor; [ ] = another dose, or the depositor's remark. This is a sample that favours compounds with a hit; in the whole collection about 12% have one here. Calls follow the shape of the dose curve; as a rule, active = well fitted curve in the direction sought with a large enough effect; inconclusive = small, poorly fitted or top-dose-only effect, or another doubt; inactive = no such curve, though single readings can be large; an effect the other way counts as inactive or inconclusive. Potency is read from the fitted curve at half-maximal effect.

Results for Cc1ccc(NC(=O)c2ccc3c(c2)CCN3S(C)(=O)=O)cc1C ?
HP1b binding inh: -12.9%; G9a block: 18.2%[59 µM]; JMJD2A Tudor inh: 15.8µM*; Sfp PPTase inh: 16.5%; BAZ2B block: -3.8%

How did Cc1nn(-c2ccc(F)cc2)c(-n2cccc2)c1C(=O)N1CCN(C(=O)c2ccco2)CC1 do in these assays?
HP1b binding inh: 58.2%; G9a block: 4.4%; JMJD2A Tudor inh: -10.5%; Sfp PPTase inh: 4.7%; BAZ2B block: -21.6%

Results for CC(=O)Nc1nc(=S)n(-c2ccccc2)[nH]1 ?
HP1b binding inh: inconclusive; G9a block: 3.98µM*; JMJD2A Tudor inh: 17.8µM*; Sfp PPTase inh: 15.8µM*; BAZ2B block: inconclusive

Results for Cc1ccc(C(=O)C2=C(O)C(=O)N(CCCN3CCOCC3)C23C(=O)N(C)c2ccccc23)o1 (stereo not given) ?
HP1b binding inh: 49.4%; G9a block: inconclusive; JMJD2A Tudor inh: -7.4%; Sfp PPTase inh: 7.9%; BAZ2B block: 0.9%

How did O=C(CSc1nnc2ccc3ccccc3n12)Nc1ccccc1Cl do in these assays?
HP1b binding inh: 55.6%; G9a block: 2.5%[59 µM]; JMJD2A Tudor inh: 0.3%; BAZ2B block: -24.7%

Results for OC(COC(c1ccc(F)cc1)c1ccc(F)cc1)CN1CCc2ccccc2C1 (stereo not given) ?
HP1b binding inh: inconclusive; G9a block: 4.47µM*; JMJD2A Tudor inh: 17.8µM*; Sfp PPTase inh: -19.0%; BAZ2B block: 44.7µM*

What do the screens show for `S=c1[nH]nc(COc2ccc(Cl)cc2)o1`?
HP1b binding inh: 6.7%; G9a block: 3.98µM*; JMJD2A Tudor inh: 79.4µM*; Sfp PPTase inh: inconclusive; BAZ2B block: -5.3%

What do the screens show for `Cc1ccc(-n2c(Cc3cccn3C)nnc2SCC(=O)N2CCc3ccccc32)cc1`?
HP1b binding inh: inconclusive; G9a block: 44.7µM*; JMJD2A Tudor inh: inconclusive; Sfp PPTase inh: -14.1%; BAZ2B block: 50.1µM*

What do the screens show for `N#Cc1c(NC(=O)c2cc(C3CC3)on2)sc2c1CCC2`?
HP1b binding inh: -15.8%; G9a block: 39.8µM*; JMJD2A Tudor inh: -31.2%; Sfp PPTase inh: inconclusive; BAZ2B block: -10.4%

Results for Cc1cccc(OCCNc2cc(N3CCOCC3)ccc2[N+](=O)[O-])c1 ?
HP1b binding inh: -19.4%; G9a block: 10µM*; JMJD2A Tudor inh: inconclusive; Sfp PPTase inh: 13.4%; BAZ2B block: inconclusive

How did Oc1cccc(/C=N/Nc2cccc3cccnc23)c1 do in these assays?
HP1b binding inh: inconclusive; G9a block: 35.5µM*; JMJD2A Tudor inh: inconclusive; Sfp PPTase inh: 44.7µM*; BAZ2B block: inconclusive

Results for COc1cccc(-c2nnc(-c3ccc(C)o3)o2)c1 ?
HP1b binding inh: 29.6%; G9a block: 12.6µM*; JMJD2A Tudor inh: -16.2%; Sfp PPTase inh: 56.2µM*; BAZ2B block: -4.2%

Results for COc1cccc(NC(=O)CSc2nc(=O)n(Cc3ccccn3)c3c2CCC3)c1 ?
HP1b binding inh: 10.2%; G9a block: 3.9%[59 µM]; JMJD2A Tudor inh: -3.9%; BAZ2B block: -6.4%

Results for CC(=O)Nc1ccc(S(=O)(=O)Nc2nc3ccccc3nc2N2CCOCC2)cc1 ?
HP1b binding inh: 34.8%; JMJD2A Tudor inh: -4.8%

What do the screens show for `COc1cc(OC)c(N(C)C(=O)c2sc3nc4n(c(=O)c3c2C)CCCC4)cc1Cl`?
HP1b binding inh: 129.1%; G9a block: inconclusive; JMJD2A Tudor inh: 20.7%; BAZ2B block: -5.2%

What do the screens show for `CCCC(C(=O)NC(C)(C)C)N(C(=O)c1snc(C(N)=O)c1N)c1ccc2c(c1)OCCO2` (stereo not given)?
HP1b binding inh: 35.5%; G9a block: 20.7%[59 µM]; JMJD2A Tudor inh: -29.4%; Sfp PPTase inh: 5.9%; BAZ2B block: -36.3%

Results for O=C(Nc1cc2c3c(c1)CC(=O)N3CCC2)c1ccc(Br)cc1 ?
HP1b binding inh: 16.5%; G9a block: -50.0%; JMJD2A Tudor inh: -17.9%; BAZ2B block: -25.0%

How did COc1ccc(C(=O)COC(=O)/C=C/c2ccccc2)c(OC)c1 do in these assays?
HP1b binding inh: 17.3%; G9a block: 15.4%[12.7 µM]; JMJD2A Tudor inh: -5.7%; BAZ2B block: 50.1µM*

What do the screens show for `C/C(=N\Nc1ccc(F)cc1F)c1cccs1`?
G9a block: 25.1µM*; Sfp PPTase inh: 10.7%; BAZ2B block: 27.5%

How did COc1cccc2c(=O)c3cccc(N)c3[nH]c12 do in these assays?
HP1b binding inh: 18.7%; G9a block: 25.1µM*; JMJD2A Tudor inh: 6.0%; Sfp PPTase inh: 22.4µM*; BAZ2B block: inconclusive

Results for COC(=O)c1cccc(N2C(=O)c3ccccc3S2(=O)=O)c1 ?
HP1b binding inh: 54.3%; G9a block: 56.2µM*; JMJD2A Tudor inh: -7.9%; Sfp PPTase inh: -1.7%; BAZ2B block: 8.1%

How did CC1(C)C2CC=C(/C=N/NC(=S)NCCc3ccccc3)C1C2 (stereo not given) do in these assays?
HP1b binding inh: 22.0%; G9a block: inconclusive; JMJD2A Tudor inh: -21.8%; Sfp PPTase inh: 1.3%; BAZ2B block: inconclusive

Results for Cc1cc(N=Nc2ccccc2C(=O)O)c(C)c(C)c1O ?
HP1b binding inh: inconclusive; G9a block: 31.6µM*; JMJD2A Tudor inh: -20.6%[11.4 µM]; Sfp PPTase inh: 0.1%; BAZ2B block: 28.2µM*

What do the screens show for `Clc1ccccc1-c1nccc(-n2ccnc2)n1`?
Sfp PPTase inh: -27.3%

What do the screens show for `CCN(CC(=O)NCc1cccs1)C(=O)c1cccc(S(=O)(=O)N(CC)c2ccccc2)c1`?
HP1b binding inh: 16.0%; JMJD2A Tudor inh: -17.3%

Results for COc1cc(/C=C/C(=O)OCC(=O)NCc2ccc3c(c2)OCO3)cc(OC)c1OC ?
HP1b binding inh: 32.5%; JMJD2A Tudor inh: -5.6%

How did Cc1ccccc1C(=O)NC(=S)Nc1sc2c(c1C#N)CCCC2 do in these assays?
HP1b binding inh: -10.6%; G9a block: inconclusive; JMJD2A Tudor inh: inconclusive; Sfp PPTase inh: 8.5%; BAZ2B block: -37.3%

How did CCOc1ccc(NC(=O)Cn2sc3nc(C)cc(C)c3c2=O)cc1 do in these assays?
HP1b binding inh: 5.62µM*; G9a block: 0.282µM*; JMJD2A Tudor inh: 0.891µM*; Sfp PPTase inh: 2.82µM*; BAZ2B block: -37.0%

Results for COc1ccc(N(C)S(=O)(=O)c2cccc(C(=O)Nc3ccc(N4CCOCC4)cc3)c2)cc1 ?
HP1b binding inh: 7.1%; G9a block: inconclusive; JMJD2A Tudor inh: inconclusive; BAZ2B block: inconclusive

What do the screens show for `Nc1cc2c(cc1[N+](=O)[O-])OCCO2`?
HP1b binding inh: 12.8%; G9a block: 9.8%[59 µM]; JMJD2A Tudor inh: -19.3%; Sfp PPTase inh: 6.3%; BAZ2B block: -5.8%

How did COc1ccc(CCNCC2C(Oc3ccc(Cl)cc3)C(=O)N2c2ccccc2C)cc1OC (stereo not given) do in these assays?
HP1b binding inh: 5.7%; G9a block: 44.7µM*; JMJD2A Tudor inh: inconclusive; Sfp PPTase inh: -26.6%; BAZ2B block: inconclusive

Results for COc1ccc(-c2sc3ccc(N4CCOCC4)cc3c2C#CC(C)(C)O)cc1 ?
HP1b binding inh: 26.9%; G9a block: -2.3%[0.501 µM]; JMJD2A Tudor inh: inconclusive; BAZ2B block: 50.1µM*
